# Bioassay records (PubChem)
# Calb FLC = affects C. albicans growth with fluconazole; growth inhibition, % (concentration not given with the values); actives 0.57% (n = 300,000); C. albicans CaCi-2 (fluconazole-resistant clinical isolate) + fluconazole, Alamar Blue growth, 48 h;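 active = growth inhibition above about 58% in most replicates, limit read from the data, passing the limit was not always enough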;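 also: all wells also contain fluconazole at 8 µg/ml as a sub-toxic cotreatment; 0% = median of DMSO wells and 100% = median of geldanamycin control wells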
# PfHsp90 yeast 2 = reduces growth (ATP signal) of yeast expressing P. falciparum Hsp90; S. cerevisiae expressing PfHsp90, BacTiter-Glo ATP, 48 h; yeast lacking PDR1 and PDR3 efflux regulators; inhibition, % at 9.4 µM; actives 0.32% (n = 310,000); AID 504621;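 active = every replicate shows inhibition above about 80%, whatever the replicate mean, limit read from the data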;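 also: 0% = DMSO neutral controls and 100% = 20 µM radicicol positive controls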
# tim23-1 inh = growth inhibitors of tim23-1 mutant yeast | inhibition, % at 20 µM | actives 1.3% (n = 330,000) | S. cerevisiae tim23-1 growth, BacTiter-Glo luminescence, 24 h;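 active = growth inhibition of the mutant yeast at or above 50%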;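 also: temperature-sensitive mutant grown at 25 °C; plate controls were DMSO-treated mutant yeast for no effect and medium wells lacking yeast for full effect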
# TIM10 inh = TIM10 yeast growth inhibition; S. cerevisiae TIM10 strain growth, BacTiter-Glo luminescence, 24 h; inhibition, % at 10 µM; actives 1.4% (n = 330,000); AID 463195;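 active = inhibition of 40% or more at the single tested concentration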;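 also: wild-type TIM10 isogenic control strain grown at permissive 25 °C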
# SKKanGAS inh = blocks kanamycin growth of S. pyogenes SKKanGAS strain; BacTiter-Glo, 6 h; inhibition, % at 7.5 µM; actives 1.3% (n = 300,000);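 active = mean replicate score, as percent of positive control median, at least 50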;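 also: strain carries kanamycin resistance gene driven by streptokinase promoter and grows in 40 µg/ml kanamycin; loss of luminescence reflects streptokinase promoter inhibition or plain growth inhibition; 0% = median of DMSO wells and 100% = positive control at its reference dose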
# tim10-1 inh = growth inhibitors of tim10-1 mutant yeast. S. cerevisiae tim10-1 ts strain growth, BacTiter-Glo, 24 h. inhibition, % at 20 µM. actives 2.2% (n = 330,000). AID 463190;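 active = inhibition of at least 40%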;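 also: mutant grown at 25 °C; 0% = DMSO wells with yeast and 100% = wells holding no yeast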
# TIM10 conf = TIM10 yeast growth inhibition, confirmed; shares compounds with TIM10 inh; S. cerevisiae tim10 strain growth, BacTiter-Glo luminescence, 24 h; inhibition, % at 10 µM; actives 63% (n = 4,600);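 active = inhibition of yeast growth at or above a set limit in either of two replicates at 10 µM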;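 also: this counterscreen used the strain with wild-type TIM10; 0% = yeast with DMSO and 100% = medium wells lacking yeast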
# tim23-1 conf = tim23-1 yeast growth inhibition, confirmed. shares compounds with tim23-1 inh. S. cerevisiae tim23-1 growth, BacTiter-Glo luminescence, 24 h. inhibition, % at 20 µM. actives 83% (n = 4,400). AID 463218;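 active = inhibition above about 39% in either of two replicate wells at 20 µM, limit read from the data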;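 also: temperature-sensitive tim23-1 mutant grown at 25 °C; 0% = DMSO wells with yeast and 100% = medium wells without yeast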
# Starred values were filed as active, the others as inactive; ? = inconclusive; . = no result given. Most compounds without a hit are left out; they make up all but 4.7% or so of the library.
SMILES,Calb FLC,PfHsp90 yeast 2,tim23-1 inh,TIM10 inh,SKKanGAS inh,tim10-1 inh,TIM10 conf,tim23-1 conf
CCCOc1ccc(CSc2nc3ccccc3[nH]2)cc1,14.8,.,63.9*,46.7*,7.3,23.1,36.3*,48.8*
O=C(c1cc(-c2ccc3c(c2)OCO3)on1)N1CCN(c2ccc(F)cc2)CC1,-2.9,-31.2,6.2,-12.0,-3.2,11.6,.,.
COc1ccc(Nc2nc(N)nc(CN3CCOCC3)n2)cc1,5.8,-22.5,-3.8,-8.5,7.6,16.6,.,.
COC(=O)C1(Cc2ccccc2)NC(c2ccc(F)cc2)C2C(=O)N(C)C(=O)C21 (stereo not drawn),-2.7,-4.6,23.2,5.3,4.2,18.7,.,.
CCN1CCN(C(=S)NC(=O)c2cccs2)CC1,3.0,-15.9,-7.2,0.6,-3.6,6.6,.,.
S=C(Nc1cccc2ccccc12)NC1CCCCC1,12.0,-5.2,30.8,23.9,7.1,28.4,.,.
O=Cc1ccccc1OCCCOc1cccc2cccnc12,-3.6,-7.1,76.3*,49.5*,0.0,33.2,52.4*,78.7*
O=C(NNC(=O)c1cc(-c2ccccc2)nc2ccccc12)c1csc(N2CCOCC2)n1,48.0,.,12.4,7.9,-8.9,5.3,.,.
CCOc1cc(C)nc(N2CCC(C(=O)NCC3CCCO3)CC2)n1 (stereo not drawn),.,-16.6,.,.,.,.,.,.
CCCc1cc(C(=O)Nc2ccc(CC)cc2)no1,-13.9,-31.5,33.6,3.2,5.9,21.0,.,.
COc1ccc(OC)c(N/C=C/C(=O)c2ccccc2)c1,-2.1,-19.3,62.0*,44.3*,-4.3,-1.7,26.2,82.8*
Cc1cccc(C)c1NC(=O)/C(C#N)=C/c1ccsc1,-25.6,15.9,62.3*,44.1*,3.8,39.2,37.4*,57.1*
O=C(N/N=C/c1cc(Br)ccc1O)c1ccccc1Cl,89.1*,-54.2,78.9*,64.9*,68.4*,35.5,-34.0,68.8*
O=C(CNC(=S)NC(=O)c1cccs1)c1ccccc1,1.3,16.8,62.7*,44.2*,-1.4,37.0,-21.1,67.0*
CCc1ccc(C)c(OC(=O)c2cncc(Br)c2)c1,8.8,-4.3,3.9,-14.9,3.9,-15.3,.,.
C=CCOc1cccc(C(=O)/C=C2/C(=O)Nc3ccccc32)c1,4.1,-47.8,75.5*,85.1*,4.1,20.7,79.7*,-5.5
COc1cc(OC)cc(C(=O)NNC(=O)CCC(=O)c2cc(C)sc2C)c1,.,-6.6,14.8,0.1,.,-4.5,.,.
CC(=O)c1ccc(NC(=S)N2CCN(S(=O)(=O)c3ccc(F)cc3)CC2)cc1,3.1,-32.8,11.2,11.2,0.9,4.1,.,.
COc1ccc(N2CC(C(=O)Nc3ccc([N+](=O)[O-])cc3Br)CC2=O)cc1 (stereo not drawn),-1.6,9.7,22.1,-15.2,3.8,10.3,.,.
COC(=O)c1c(NC(=O)c2ccccc2F)sc(C(=O)N2CCOCC2)c1C,-4.4,-4.3,-0.8,-31.0,-2.4,-9.8,.,.
O=[N+]([O-])c1ccc(O)c(C=Nc2ccc3c(c2)OCCO3)c1,-5.0,31.3,38.7,18.1,-10.6,4.2,.,.
O=C(CSc1ccc(-c2ccccc2)nn1)Nc1ccc2c(c1)OCCO2,0.7,-26.5,54.9*,55.5*,-0.3,36.2,58.5*,79.2*
O=C(C1CCC(C(=O)N2CCc3ccccc32)CC1)N1CCc2ccccc21 (stereo not drawn),-1.3,.,12.2,-6.7,8.6,9.9,.,.
CC(C(=O)Nc1ccccc1C#N)N1C(=O)NC2(CCCCCC2)C1=O (stereo not drawn),.,7.3,8.7,-4.9,.,-12.4,.,.
O=c1c2c3c(sc2ncn1/N=C/c1ccc(Br)o1)CCCC3,-8.5,-14.5,51.4*,43.6*,-3.8,37.0,46.4*,54.0*
SMILES,Calb FLC,PfHsp90 yeast 2,tim23-1 inh,TIM10 inh,SKKanGAS inh,tim10-1 inh,TIM10 conf,tim23-1 conf
COc1ccccc1NC(=O)CCS(=O)(=O)c1cc2c(cc1Cl)NC(=O)CO2,-3.7,-22.9,-1.1,-3.2,0.4,10.2,.,.
CCN1C(N(C)C)=NC[C@@H]1Cc1ccccc1,.,-3.1,7.8,5.3,.,5.7,.,.
Cc1nn2c(NCc3ccccn3)c3c(nc2c1-c1ccccc1)CCC3,-2.7,.,56.3*,55.3*,42.0,25.3,52.3*,57.1*
COc1ccc(NC(=O)N(C)C[C@H]2Oc3ccc(NC(=O)CCN4CCOCC4)cc3C(=O)N([C@H](C)CO)C[C@@H]2C)cc1,.,-0.1,19.4,5.3,.,11.3,.,.
Cc1ccc(-c2nnc(N3CCN(c4ccccn4)CC3)c3ccccc23)cc1,31.5,-8.8,65.3*,48.2*,27.3,37.5,-21.8,72.0*
CCOC(=O)c1sc(=NC(=O)c2ccccc2)n(C)c1C,-0.7,6.7,53.9*,70.8*,-2.9,23.8,62.5*,73.6*
O=CN1CCN(C(=O)CC(c2ccccc2)c2cc(Br)ccc2O)CC1 (stereo not drawn),0.5,12.1,-0.7,-3.6,-1.6,-3.3,.,.
O=C(Nc1cccc(Br)c1)c1cc2ccccc2o1,-20.4,-0.7,52.5*,47.0*,-2.2,11.4,48.6*,62.4*
O=C(N/N=C/C(Br)=C/c1ccccc1)c1cccs1,-4.8,26.3,61.1*,41.5*,-2.8,20.5,27.9,76.2*
COc1ccc(-c2noc(CCC(=O)N3CCN(c4ccc(C(F)(F)F)cc4)CC3)n2)cc1,.,-14.6,20.8,-5.8,.,-1.9,.,.
CCOCc1c(C(=O)OCC(=O)NCc2ccc(F)cc2)oc2ccccc12,.,-11.2,-2.6,8.8,.,-2.6,.,.
COc1ccccc1C/C(N)=N/OC(=O)c1ccc2c(c1)OCO2,19.0,-17.6,71.6*,70.7*,-9.1,24.0,80.3*,77.2*
O=C(CCN1CCOCC1)N/N=C/c1cc(Br)cc(Br)c1O,20.0,-48.3,62.8*,57.9*,56.5*,36.8,50.2*,62.4*
Cc1ccc(NS(=O)(=O)c2ccc3c(c2)NC(=O)CCS3)c(C)c1,7.0,10.6,3.4,-5.5,0.6,18.6,.,.
CCc1ccc(OCC(=O)Nc2ccc3oc(=O)ccc3c2)cc1,-6.7,-0.2,-3.6,5.4,-3.5,-20.4,.,.
O=C(Nc1ccc2oc(-c3ccccc3)nc2c1)c1ccco1,?,35.6,51.2*,63.9*,-14.6,39.2,-3.5,78.6*
